According to PMC11006913:

These sequences were tested against ALX3 (Homo sapiens, UniProt O95076 139-225, L168V) (assay: PBM; 200 nM protein, PBS). Details: dsDNA, one strand shown.
Sequence of ALX3 (Homo sapiens, UniProt O95076 139-225, L168V) (O95076 139-225 L168V): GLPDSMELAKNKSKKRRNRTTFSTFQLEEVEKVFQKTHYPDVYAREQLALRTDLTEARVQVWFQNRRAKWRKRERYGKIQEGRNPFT
For CCCCCTTC, the binding signal was 7.27 upbm affinity estimate (log intensity, higher = more binding, comparable within an allelic series).
CAGCCTCC was tested, and the binding signal was 7.62 upbm affinity estimate (log intensity, higher = more binding, comparable within an allelic series).
In the case of CCGGCAGG, the binding signal is reported as 7.78 upbm affinity estimate (log intensity, higher = more binding, comparable within an allelic series).
With AGCCACGG the binding signal was 7.72 upbm affinity estimate (log intensity, higher = more binding, comparable within an allelic series).

What follows are sequences tested against MSX2 (Homo sapiens, UniProt P35548 130-214, F161Y) (assay: PBM; 200 nM protein, PBS). Details: dsDNA, one strand shown.
Sequence of MSX2 (P35548 130-214 F161Y): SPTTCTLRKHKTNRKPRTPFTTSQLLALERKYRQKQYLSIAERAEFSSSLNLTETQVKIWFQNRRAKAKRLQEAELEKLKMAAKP
In the case of GCCCGGAC, the binding signal is reported as 9.5 upbm affinity estimate (log intensity, higher = more binding, comparable within an allelic series).
In the case of CCCCCCAG, the binding signal is reported as 9.5 upbm affinity estimate (log intensity, higher = more binding, comparable within an allelic series).
For TAATTTGA, the binding signal was 13 upbm affinity estimate (log intensity, higher = more binding, comparable within an allelic series).
For CGCGCGCG, the binding signal was 9.52 upbm affinity estimate (log intensity, higher = more binding, comparable within an allelic series).

These sequences were tested against T1, PAX4 (Homo sapiens, UniProt O43316 9-242, R227W) (assay: PBM; 200 nM protein, PBS). Details: dsDNA, one strand shown.
T1 sequence: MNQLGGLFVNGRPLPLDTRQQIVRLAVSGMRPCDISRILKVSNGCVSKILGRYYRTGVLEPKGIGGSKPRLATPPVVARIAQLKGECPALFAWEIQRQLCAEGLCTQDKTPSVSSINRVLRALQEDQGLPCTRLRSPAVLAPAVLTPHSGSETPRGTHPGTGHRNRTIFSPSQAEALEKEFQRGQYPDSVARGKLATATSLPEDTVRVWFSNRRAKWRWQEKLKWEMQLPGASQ
With CCCTGGTC the binding signal was 9.21 upbm affinity estimate (log intensity, higher = more binding, comparable within an allelic series).
For GCACCACC, the binding signal was 9.35 upbm affinity estimate (log intensity, higher = more binding, comparable within an allelic series).
For TAATTTGA, the binding signal was 10.9 upbm affinity estimate (log intensity, higher = more binding, comparable within an allelic series).

The sequences below were run against HOXA2 (Homo sapiens, UniProt O43364 129-215, Y150S) (assay: PBM; 200 nM protein, PBS). Details: dsDNA, one strand shown.
Sequence of HOXA2 (Homo sapiens, UniProt O43364 129-215, Y150S) (O43364 129-215 Y150S): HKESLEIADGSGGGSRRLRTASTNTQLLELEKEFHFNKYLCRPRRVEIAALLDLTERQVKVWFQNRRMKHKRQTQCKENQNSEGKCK
For CAGGCTTC, the binding signal was 10.4 upbm affinity estimate (log intensity, higher = more binding, comparable within an allelic series).
For CCCCCCAG, the binding signal was 10.1 upbm affinity estimate (log intensity, higher = more binding, comparable within an allelic series).
ATGAATGA was tested, and the binding signal was 10.9 upbm affinity estimate (log intensity, higher = more binding, comparable within an allelic series).
GCCCCGAC was tested, and the binding signal was 10.5 upbm affinity estimate (log intensity, higher = more binding, comparable within an allelic series).
In the case of CAGGAAGG, the binding signal is reported as 10.4 upbm affinity estimate (log intensity, higher = more binding, comparable within an allelic series).

What follows are sequences tested against ALX1 (Homo sapiens, UniProt Q15699 118-204) (assay: PBM; 200 nM protein, PBS). Details: dsDNA, one strand shown.
Sequence of ALX1 (Q15699 118-204): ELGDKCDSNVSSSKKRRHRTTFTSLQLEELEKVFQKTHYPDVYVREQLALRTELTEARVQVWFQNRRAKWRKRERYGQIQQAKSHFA
In the case of CCGGACGG, the binding signal is reported as 6.67 upbm affinity estimate (log intensity, higher = more binding, comparable within an allelic series).
For CAGCCTCC, the binding signal was 6.39 upbm affinity estimate (log intensity, higher = more binding, comparable within an allelic series).
For CCGAGAGG, the binding signal was 6.34 upbm affinity estimate (log intensity, higher = more binding, comparable within an allelic series).

These sequences were tested against HOXA4 (Homo sapiens, UniProt Q00056 201-287, W262F) (assay: PBM; 200 nM protein, PBS). Details: dsDNA, one strand shown.
Sequence of HOXA4 (Q00056 201-287 W262F): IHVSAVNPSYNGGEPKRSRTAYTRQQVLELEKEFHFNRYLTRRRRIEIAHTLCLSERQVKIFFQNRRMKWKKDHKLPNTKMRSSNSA
In the case of CCCCAGGC, the binding signal is reported as 9.76 upbm affinity estimate (log intensity, higher = more binding, comparable within an allelic series).
AGCCCGAG was tested, and the binding signal was 9.85 upbm affinity estimate (log intensity, higher = more binding, comparable within an allelic series).
CCCTGGTC was tested, and the binding signal was 9.7 upbm affinity estimate (log intensity, higher = more binding, comparable within an allelic series).
CCGGACGG was tested, and the binding signal was 9.82 upbm affinity estimate (log intensity, higher = more binding, comparable within an allelic series).
GCACCACC was tested, and the binding signal was 9.79 upbm affinity estimate (log intensity, higher = more binding, comparable within an allelic series).
In the case of CCCGACGC, the binding signal is reported as 9.96 upbm affinity estimate (log intensity, higher = more binding, comparable within an allelic series).
For CAGGCTTC, the binding signal was 9.89 upbm affinity estimate (log intensity, higher = more binding, comparable within an allelic series).
For CCCCCTTC, the binding signal was 9.31 upbm affinity estimate (log intensity, higher = more binding, comparable within an allelic series).
In the case of GCCCGGAC, the binding signal is reported as 9.88 upbm affinity estimate (log intensity, higher = more binding, comparable within an allelic series).
For GCGGACCC, the binding signal was 9.89 upbm affinity estimate (log intensity, higher = more binding, comparable within an allelic series).
GAGGTTGC was tested, and the binding signal was 9.89 upbm affinity estimate (log intensity, higher = more binding, comparable within an allelic series).
In the case of CCCCCCAG, the binding signal is reported as 9.4 upbm affinity estimate (log intensity, higher = more binding, comparable within an allelic series).
With CCGAAGGC the binding signal was 9.89 upbm affinity estimate (log intensity, higher = more binding, comparable within an allelic series).
TAATTTGA was tested, and the binding signal was 10.8 upbm affinity estimate (log intensity, higher = more binding, comparable within an allelic series).
For GCCAAGCC, the binding signal was 9.89 upbm affinity estimate (log intensity, higher = more binding, comparable within an allelic series).
For CCCTCTCG, the binding signal was 9.89 upbm affinity estimate (log intensity, higher = more binding, comparable within an allelic series).
For CCCCACGG, the binding signal was 9.88 upbm affinity estimate (log intensity, higher = more binding, comparable within an allelic series).
In the case of GATCCCCC, the binding signal is reported as 9.82 upbm affinity estimate (log intensity, higher = more binding, comparable within an allelic series).
With CAGCCTCC the binding signal was 9.71 upbm affinity estimate (log intensity, higher = more binding, comparable within an allelic series).
For ACCTTCGC, the binding signal was 10.1 upbm affinity estimate (log intensity, higher = more binding, comparable within an allelic series).
In the case of GCCCCGAC, the binding signal is reported as 10.1 upbm affinity estimate (log intensity, higher = more binding, comparable within an allelic series).
With CAGGAAGG the binding signal was 9.73 upbm affinity estimate (log intensity, higher = more binding, comparable within an allelic series).
For GCCGGCCC, the binding signal was 9.8 upbm affinity estimate (log intensity, higher = more binding, comparable within an allelic series).
For CCGGCAGG, the binding signal was 9.96 upbm affinity estimate (log intensity, higher = more binding, comparable within an allelic series).
In the case of CGCGCGCG, the binding signal is reported as 10.1 upbm affinity estimate (log intensity, higher = more binding, comparable within an allelic series).
With GCCTCCCA the binding signal was 9.77 upbm affinity estimate (log intensity, higher = more binding, comparable within an allelic series).
For AGCCACGG, the binding signal was 9.91 upbm affinity estimate (log intensity, higher = more binding, comparable within an allelic series).
For GACCCTCC, the binding signal was 9.9 upbm affinity estimate (log intensity, higher = more binding, comparable within an allelic series).
GGGGGAAC was tested, and the binding signal was 9.64 upbm affinity estimate (log intensity, higher = more binding, comparable within an allelic series).
CCGAGAGG was tested, and the binding signal was 9.74 upbm affinity estimate (log intensity, higher = more binding, comparable within an allelic series).
CCCGAAGG was tested, and the binding signal was 9.93 upbm affinity estimate (log intensity, higher = more binding, comparable within an allelic series).
For CCCGAGGG, the binding signal was 9.77 upbm affinity estimate (log intensity, higher = more binding, comparable within an allelic series).

Each sequence was assayed against ALX3 (Homo sapiens, UniProt O95076 139-225, N203S) (assay: PBM; 200 nM protein, PBS). Details: dsDNA, one strand shown.
Sequence of ALX3 (Homo sapiens, UniProt O95076 139-225, N203S) (O95076 139-225 N203S): as the sequence (O95076 139-225 L168V) above, with V30L, N65S counted along it
CCGGACGG was tested, and the binding signal was 7.72 upbm affinity estimate (log intensity, higher = more binding, comparable within an allelic series).
In the case of CCCCCTTC, the binding signal is reported as 7.33 upbm affinity estimate (log intensity, higher = more binding, comparable within an allelic series).
CAGCCTCC was tested, and the binding signal was 7.61 upbm affinity estimate (log intensity, higher = more binding, comparable within an allelic series).
CCGGCAGG was tested, and the binding signal was 7.86 upbm affinity estimate (log intensity, higher = more binding, comparable within an allelic series).
AGCCACGG was tested, and the binding signal was 7.74 upbm affinity estimate (log intensity, higher = more binding, comparable within an allelic series).

Each sequence was assayed against PRRX1 (Homo sapiens, UniProt P54821 80-166) (assay: PBM; 200 nM protein, PBS). Details: dsDNA, one strand shown.
Sequence of PRRX1 (P54821 80-166): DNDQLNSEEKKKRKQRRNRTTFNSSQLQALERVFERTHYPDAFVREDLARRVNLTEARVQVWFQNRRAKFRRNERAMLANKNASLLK
For CCCCAGGC, the binding signal was 9.25 upbm affinity estimate (log intensity, higher = more binding, comparable within an allelic series).
For CAGGCTTC, the binding signal was 9.5 upbm affinity estimate (log intensity, higher = more binding, comparable within an allelic series).
GAGGTTGC was tested, and the binding signal was 8.94 upbm affinity estimate (log intensity, higher = more binding, comparable within an allelic series).
With CCCCCCAG the binding signal was 9.37 upbm affinity estimate (log intensity, higher = more binding, comparable within an allelic series).
With TAATTTGA the binding signal was 13.2 upbm affinity estimate (log intensity, higher = more binding, comparable within an allelic series).
For GCCCCGAC, the binding signal was 9.52 upbm affinity estimate (log intensity, higher = more binding, comparable within an allelic series).
In the case of CAGGAAGG, the binding signal is reported as 8.96 upbm affinity estimate (log intensity, higher = more binding, comparable within an allelic series).
With GGGGGAAC the binding signal was 9.62 upbm affinity estimate (log intensity, higher = more binding, comparable within an allelic series).

These sequences were tested against HOXA2 (Homo sapiens, UniProt O43364 129-215) (assay: PBM; 200 nM protein, PBS). Details: dsDNA, one strand shown.
Sequence of HOXA2 (Homo sapiens, UniProt O43364 129-215) (O43364 129-215): as the sequence (O43364 129-215 Y150S) above, with S22Y counted along it
With CAGGCTTC the binding signal was 7.25 upbm affinity estimate (log intensity, higher = more binding, comparable within an allelic series).
For CCCCCCAG, the binding signal was 6.91 upbm affinity estimate (log intensity, higher = more binding, comparable within an allelic series).
ATGAATGA was tested, and the binding signal was 9.56 upbm affinity estimate (log intensity, higher = more binding, comparable within an allelic series).
GCCCCGAC was tested, and the binding signal was 7.3 upbm affinity estimate (log intensity, higher = more binding, comparable within an allelic series).
With CAGGAAGG the binding signal was 7.14 upbm affinity estimate (log intensity, higher = more binding, comparable within an allelic series).

Each sequence was assayed against HOXB6 (Homo sapiens, UniProt P17509 132-218) (assay: PBM; 200 nM protein, PBS). Details: dsDNA, one strand shown.
Sequence of HOXB6 (P17509 132-218): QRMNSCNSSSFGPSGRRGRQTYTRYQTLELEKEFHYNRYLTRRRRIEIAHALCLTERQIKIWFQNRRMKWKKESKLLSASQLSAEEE
For CCGGACGG, the binding signal was 9.05 upbm affinity estimate (log intensity, higher = more binding, comparable within an allelic series).
With GCCCGGAC the binding signal was 8.94 upbm affinity estimate (log intensity, higher = more binding, comparable within an allelic series).
CAGCCTCC was tested, and the binding signal was 8.88 upbm affinity estimate (log intensity, higher = more binding, comparable within an allelic series).
In the case of GCCGGCCC, the binding signal is reported as 8.94 upbm affinity estimate (log intensity, higher = more binding, comparable within an allelic series).
